The whole screen tested about 350,000 compounds, of which about 6,000 (1.7%) were called active. Roughly 5% stayed inconclusive and do not appear here. No stated cut-off is given here; in the data, active means CPE inhibition above about 20% (passing the limit was not always enough); inconclusive means no clear call, values can overlap the other calls; tested in BHK-21 cells. The entries come from a sample that favours actives as a whole.

This experiment in a line: inhibitors of DENV2 cytopathic effect, primary screen, cell-based, plate reader, single concentration (AID 651640).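 Further: 0% = median of neutral control wells and 100% = median of positive control wells.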 The note with it: DENV2-infected cells, cytopathic effect rescue, at 9.99 µM, active compounds read high.
With `CCCCN1CC(C)(C)[C@H](CC(=O)Nc2ccc(Br)cc2)C1=O`, the CPE inhibition was 6.43% (inactive).

Take `Cc1ccc(S(=O)(=O)Nc2ccc3c(c2)C(=O)N([C@@H](C)CO)C[C@@H](C)[C@H](CN(C)Cc2ccncc2)O3)cc1`: the CPE inhibition was 35.3% (active).

For `N#Cc1cccc(-c2ccc(C3[C@H]4CNC[C@@H]3N4Cc3cncnc3)cc2)c1` (stereo not given in full), the CPE inhibition is -5.94% (inactive).

For `C[C@H](CO)N1C[C@H](C)[C@H](CN(C)Cc2ccc(-c3ccccc3)cc2)Oc2ccc(NS(=O)(=O)c3ccccc3)cc2C1=O`, the CPE inhibition was 0.672% (inactive).

Regarding `COc1ccc(NC(=O)Nc2ccc3c(c2)C(=O)N([C@@H](C)CO)C[C@H](C)[C@@H](CN(C)Cc2ccc4c(c2)OCO4)O3)cc1`, the CPE inhibition is 31.5% (active).

With `Cc1ccc(S(=O)(=O)Nc2ccc3c(c2)C(=O)N([C@@H](C)CO)C[C@@H](C)[C@H](CN(C)Cc2ccc4c(c2)OCO4)OCCCC[C@@H](C)O3)cc1`, the CPE inhibition was -8.37% (inactive).

As to `COc1cccc(NC(=O)CN(C)C(=O)Cc2ccc(Cl)cc2Cl)c1`, the CPE inhibition was -4.12% (inactive).

Take `O=C(COc1ccccc1)Nc1ccc(N2CCN(C(=O)c3cccs3)CC2)cc1`: the CPE inhibition was 21.9% (active).

With `C[C@@H]1CN([C@@H](C)CO)C(=O)c2cccc(NS(=O)(=O)c3ccc(F)cc3)c2O[C@@H]1CN(C)Cc1ccc(C(=O)O)cc1`, the CPE inhibition is 49.4% (active).

On to `CCOC(=O)c1c(NC(=O)CSc2cn(CC)c3ccccc23)sc2c1CCC2`, for which the CPE inhibition was 5.51% (inactive).

Turning to `CN(C)C(=O)c1cccc(-c2ccc3c(c2)[C@@H]2[C@@H](CCN2Cc2nccs2)[C@@H](CO)N3)c1`, the CPE inhibition is -14% (inactive).

In the case of `O=S(=O)(c1ccc(F)cc1)N1CC[C@@H]2[C@@H](CO)Nc3ccc(-c4ccccc4F)cc3[C@@H]21`, the CPE inhibition was 77.9% (active).

For `CCS(=O)(=O)N1CC2(CN(C(=O)c3ccc(F)cc3)[C@@H](CO)c3c2c2ccc(OC)cc2n3C)C1`, the CPE inhibition is -7% (inactive).

Regarding `O=C(C[C@@H]1CC[C@H]2[C@@H](COC[C@@H](O)CN2C(=O)c2ccc3c(c2)OCO3)O1)NC1CCCC1`, the CPE inhibition is -3.32% (inactive).

Consider `Cc1ccc(S(=O)(=O)Nc2ccc3c(c2)C(=O)N([C@@H](C)CO)C[C@H](C)[C@@H](CN(C)C(=O)Nc2ccc(F)cc2)OCCCC[C@H](C)O3)cc1`, for which the CPE inhibition is 0.458% (inactive).

In the case of `CCc1ccc(OC(C)C(=O)Nc2ccc(S(=O)(=O)Nc3cc(C)on3)cc2)cc1` (stereo not given), the CPE inhibition was 2.4% (inactive).

Regarding `COCC(=O)N[C@@H]1C[C@@H]2O[C@@H](CO)CC[C@@H]2O[C@@H]1CCc1ccc(-c2ccccc2)cc1`, the CPE inhibition was 14.8% (inactive).

In the case of `C[C@H]1CCCCO[C@H](CN(C)Cc2ccc(C(F)(F)F)cc2)[C@@H](C)CN([C@@H](C)CO)C(=O)c2cc(NC(=O)C3CCCCC3)ccc2O1`, the CPE inhibition is -17.3% (inactive).

Turning to `CCN(CC(=O)NCc1cccs1)C(=O)c1cccc(S(=O)(=O)Nc2ccccc2OC)c1`, the CPE inhibition is 0.937% (inactive).

For the molecule `Cc1ccc(C2Nc3ccccc3C(=O)N2CCN2CCNC2=O)cc1` (stereo not given), the CPE inhibition is -0.485% (inactive).
